Measured values as given in PubChem BioAssay (NCI).
This is part of a sample that, as a whole, favours compounds with a hit. Of some 79,000 tested, about 15% had one in any assay. Active and inactive are the calls of the source. Rule as the data show it: active = growth inhibition above about 70%; inactive = the rest.

Legend:
[1] = NCI Yeast Anticancer Drug Screen. Data for the wt1 strain (AID 149);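 also: 0% = growth of vehicle-treated wt1 cultures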; details: S. cerevisiae wt1 strain (SPY 50644) growth inhibition, active compounds read high
Method in brief: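 Vehicle-normalised growth inhibition; strain wt1; compound exposure.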

[2] = NCI Yeast Anticancer Drug Screen. Data for the rad50EPP+ strain (AID 151);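 also: 0% = growth of vehicle-treated control cultures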; details: S. cerevisiae rad50 mutant strain, active compounds read high
Method in brief: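 One strain with a rad50 alteration (rad50EPP+) was compound-treated, its growth then compared to that of vehicle controls.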

[3] = NCI Yeast Anticancer Drug Screen. Data for the mgt1 strain (AID 153); details: S. cerevisiae mgt1 mutant growth inhibition, active compounds read high
Method in brief: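 After exposure of the mgt1 yeast mutant to compound, growth was measured and reported as inhibition compared with vehicle controls.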

[4] = NCI Yeast Anticancer Drug Screen. Data for the rad50 strain (AID 155);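 also: 0% = growth of vehicle-only cultures of the same strain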; details: S. cerevisiae rad50 strain growth inhibition, active compounds read high
Method in brief: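 A DNA repair-deficient yeast mutant serves as the test organism; compound-induced growth inhibition is calculated against vehicle-treated cells.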

[5] = NCI Yeast Anticancer Drug Screen. Data for the mec2-1 strain (AID 157); details: S. cerevisiae mec2-1 strain, active compounds read high
Method in brief: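 Test agents were screened against the mec2-1 yeast strain, with defined DNA repair or cell cycle alteration. Growth was scored as inhibition against vehicle-only controls.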

[6] = NCI Yeast Anticancer Drug Screen. Data for the rad14 strain (AID 159);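 also: 0% = growth of vehicle-treated control cultures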; details: S. cerevisiae rad14 strain growth inhibition, active compounds read high
Method in brief: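 Vehicle-treated cultures served as the baseline for growth inhibition of a DNA repair-mutant yeast strain exposed to each compound.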

[7] = NCI Yeast Anticancer Drug Screen. Data for the sgs1 mgt1 strain (AID 161);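 also: 0% = growth of cultures given vehicle only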; details: S. cerevisiae sgs1 mgt1 strain, active compounds read high
Method in brief: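 Mutant yeast exposed to compound; growth scored against vehicle-only wells.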

[8] = NCI Yeast Anticancer Drug Screen. Data for the CLN2oe strain (AID 163);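 also: 0% = growth of vehicle-only control cultures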; details: S. cerevisiae CLN2oe strain, active compounds read high
Method in brief: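 Here, growth inhibition in a cell-cycle-altered yeast strain after compound exposure was quantified against vehicle control growth.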

[9] = NCI Yeast Anticancer Drug Screen. Data for the cln2 rad14 strain (AID 165);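 also: 0% = growth equal to vehicle treated cultures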; details: S. cerevisiae cln2 rad14 strain, active compounds read high
Method in brief: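 Growth of compound-exposed yeast (cln2 rad14 genotype) measured and expressed as inhibition relative to vehicle.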

[10] = NCI Yeast Anticancer Drug Screen. Data for the bub3 strain (AID 167); details: S. cerevisiae bub3 mutant strain, active compounds read high
Method in brief: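 Inhibition values come from growth of compound-treated mutant yeast normalised to vehicle-treated controls.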

[11] = NCI Yeast Anticancer Drug Screen. Data for the wt2 strain (AID 169);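 also: 0% = growth of vehicle-treated yeast cultures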; details: S. cerevisiae wt2 strain growth inhibition, active compounds read high
Method in brief: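 Genetically defined yeast strains from a DNA-repair/cell-cycle panel were used. Compound-exposed yeast growth was measured, and the inhibition was calculated relative to vehicle treatment.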

[12] = NCI Yeast Anticancer Drug Screen. Data for the mlh1 strain (AID 171);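 also: 0% = growth of vehicle-treated control cultures of the same strain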; details: S. cerevisiae mlh1 strain growth inhibition, active compounds read high
Method in brief: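 Here the genetically defined yeast mutant is grown with each compound, and the extent to which its growth falls below that of vehicle-exposed cells is reported.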

[13] = NCI Yeast Anticancer Drug Screen. Data for the sgs1 strain (AID 173);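 also: 0% = growth of vehicle-only control cultures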; details: S. cerevisiae sgs1 mutant, active compounds read high
Method in brief: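 Relative growth inhibition, referenced to vehicle, was determined in a yeast strain with a defined alteration affecting DNA damage repair or cell cycle control after compound exposure.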

[14] = NCI Yeast Anticancer Drug Screen. Data for the mlh1 rad18 strain (AID 175); details: S. cerevisiae mlh1 rad18 strain growth inhibition, active compounds read high
Method in brief: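 In this whole-cell yeast screen, a strain with altered DNA damage repair is challenged with compound, and its growth is measured against matched vehicle-treated controls.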

[15] = NCI Yeast Anticancer Drug Screen. Data for the rad18 strain (AID 177); details: S. cerevisiae rad18 mutant growth inhibition, active compounds read high
Method in brief: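 Screen uses a yeast strain with a defined lesion in DNA damage repair; compound effect is read as loss of growth compared to untreated vehicle cultures.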

[16] = at 5.0 µM (retest, dose inferred, filed as 0.5)
[17] = at 50.0 µM (retest, dose inferred, filed as 5.0)

Measured: growth inhibition

O=C(Cc1ccccc1F)NC1=C(Cl)C(=O)c2ccccc2C1=O
inactive: [1]; at 1.2 µM 1% | [1]; at 3.7 µM 0% | [1]; at 11.0 µM 0% | [1]; at 33.0 µM 9% | [1]; at 100.0 µM 17% | [2]; at 1.2 µM 40% | [2]; at 3.7 µM 43% | [2]; at 11.0 µM 51% | [2]; at 33.0 µM 48% | [2]; at 100.0 µM 59% | [3]; at 1.2 µM -2% | [3]; at 3.7 µM 11% | [3]; at 11.0 µM 8% | [3]; at 33.0 µM 3% | [3]; at 100.0 µM 14% | [4]; at 1.2 µM 20% | [4]; at 3.7 µM 26% | [4]; [16] 14% | [4]; at 11.0 µM 13% | [4]; at 33.0 µM 22% | [4]; [17] 4% | [4]; at 50.0 µM 30.8% | [4]; at 100.0 µM 37% | [5]; at 1.2 µM 41% | [5]; at 3.7 µM 45% | [5]; [16] -16% | [5]; at 11.0 µM 46% | [5]; at 33.0 µM 55% | [5]; [17] 50% | [5]; at 50.0 µM -14.2% | [5]; at 100.0 µM 69% | [6]; at 1.2 µM -26% | [6]; at 3.7 µM -12% | [6]; at 11.0 µM -8% | [6]; at 33.0 µM 19% | [6]; at 100.0 µM 38% | [7]; [16] 1% | [7]; [17] 54% | [7]; at 50.0 µM 11.4% | [8]; at 1.2 µM 1% | [8]; at 3.7 µM 18% | [8]; at 11.0 µM 19% | [8]; at 33.0 µM -1% | [8]; at 100.0 µM 27% | [9]; [16] 33% | [9]; [17] 45% | [9]; at 50.0 µM 24.3% | [10]; at 1.2 µM 14% | [10]; at 3.7 µM 17% | [10]; [16] -6% | [10]; at 11.0 µM 27% | [10]; at 33.0 µM 47% | [10]; at 50.0 µM 54% | [11]; at 1.2 µM -9% | [11]; at 3.7 µM 3% | [11]; at 11.0 µM -8% | [11]; at 33.0 µM -1% | [11]; at 100.0 µM -4% | [12]; at 1.2 µM -2% | [12]; at 3.7 µM 11% | [12]; at 11.0 µM 8% | [12]; at 33.0 µM 3% | [12]; at 100.0 µM 14% | [13]; at 1.2 µM 39% | [13]; at 3.7 µM 35% | [13]; at 11.0 µM 41% | [13]; at 33.0 µM 59% | [13]; at 100.0 µM 58% | [14]; [16] 20% | [14]; [17] 28% | [14]; at 50.0 µM -1.75%
active: [10]; [17] 70% | [10]; at 100.0 µM 73%

O=C1C(Br)=CC(Br)(Br)C=C1Br
active: [1]; at 33.0 µM 97% | [1]; at 100.0 µM 99% | [2]; at 11.0 µM 70% | [2]; at 33.0 µM 98% | [2]; at 100.0 µM 98% | [3]; at 33.0 µM 98% | [3]; at 100.0 µM 99% | [4]; [16] 99% | [4]; at 33.0 µM 95% | [4]; [17] 99% | [4]; at 50.0 µM 90.8% | [4]; at 100.0 µM 98% | [5]; [16] 100% | [5]; at 33.0 µM 99% | [5]; [17] 97% | [5]; at 50.0 µM 93.5% | [5]; at 100.0 µM 99% | [6]; at 33.0 µM 95% | [6]; at 100.0 µM 98% | [7]; [17] 100% | [7]; at 50.0 µM 93.7% | [8]; at 33.0 µM 98% | [8]; at 100.0 µM 99% | [9]; [17] 100% | [9]; at 50.0 µM 92.5% | [10]; at 33.0 µM 96% | [10]; [17] 99% | [10]; at 50.0 µM 92% | [10]; at 100.0 µM 98% | [11]; at 33.0 µM 96% | [11]; at 100.0 µM 98% | [12]; at 33.0 µM 96% | [12]; at 100.0 µM 98% | [13]; at 33.0 µM 96% | [13]; at 100.0 µM 98% | [14]; [16] 100% | [14]; [17] 100% | [14]; at 50.0 µM 90.6% | [15]; at 33.0 µM 95% | [15]; at 100.0 µM 98%
inactive: [1]; at 1.2 µM 6% | [1]; at 3.7 µM 9% | [1]; at 11.0 µM 47% | [2]; at 1.2 µM 24% | [2]; at 3.7 µM 31% | [3]; at 1.2 µM 9% | [3]; at 3.7 µM 1% | [3]; at 11.0 µM 58% | [4]; at 1.2 µM 0% | [4]; at 3.7 µM -3% | [4]; at 11.0 µM 30% | [5]; at 1.2 µM 6% | [5]; at 3.7 µM 28% | [5]; at 11.0 µM 51% | [6]; at 1.2 µM -32% | [6]; at 3.7 µM -10% | [6]; at 11.0 µM 28% | [7]; [16] -27% | [8]; at 1.2 µM 24% | [8]; at 3.7 µM 18% | [8]; at 11.0 µM 34% | [9]; [16] 56% | [10]; at 1.2 µM -8% | [10]; at 3.7 µM -16% | [10]; [16] 21% | [10]; at 11.0 µM 7% | [11]; at 1.2 µM -9% | [11]; at 3.7 µM -11% | [11]; at 11.0 µM 51% | [12]; at 1.2 µM -8% | [12]; at 3.7 µM -10% | [12]; at 11.0 µM 46% | [13]; at 1.2 µM 2% | [13]; at 3.7 µM 5% | [13]; at 11.0 µM 59% | [15]; at 1.2 µM -4% | [15]; at 3.7 µM -13% | [15]; at 11.0 µM 26%
